From PubChem BioAssay (EPA / NIEHS)
Several values for one entry are separate records, joined by “and”; a condition that tells them apart may be missing. Equal entries are not always repeated. Results filed as inconclusive are left out. Activity calls are given as the source filed them. Rule for the calls, unless noted: active = hit-call score of the fitted dose curve at least 0.9, where 1 is the maximum; inactive = score below 0.9.

Key:
[1] = ACEA_ER_80hr: ACEA Biosciences xCELLigence Real-Time Cell Analysis on Estrogen Receptor Agonism for Proliferation (AID 2282667; active = hit-call score of the fitted dose curve at least 0.9, where 1 is the maximum); conditions: T47D proliferation, impedance (xCELLigence), 80 h
Method in brief: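 Real-time electrical impedance tracked growth of the human breast line T47D, with the 80 h post-dosing value used. Dosing spanned eight 1:4 steps down from a 100 uM final top concentration, run in duplicate.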

[2] = ATG_CRE_CIS: Attagene CIS-FACTORIAL HepG2 Assay for human cAMP Responsive Element (CRE) binding protein 3 (AID 2282926); conditions: HepG2 CRE cis-reporter, Attagene multiplexed mRNA; actives raise or lower the signal
Method in brief: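 Assay format: transient reporter transfection of HepG2, 24 h treatment, total RNA isolation with DNase I step. Reporter abundance read by fluorescence after PCR and capillary separation; DMSO-normalised gain or loss fitting.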

[3] = target: CCAAT/enhancer-binding protein beta (Homo sapiens) (UniProt P17676); assay: ATG_C_EBP_CIS: Attagene CIS-FACTORIAL HepG2 Assay for human CCAAT/Enhancer Binding Protein (C/EBP) beta (AID 2282927); conditions: HepG2 Attagene cis-factorial transcription factor reporter; actives raise or lower the signal
CCAAT/enhancer-binding protein beta (Homo sapiens), sequence (P17676 whole entry, looked up): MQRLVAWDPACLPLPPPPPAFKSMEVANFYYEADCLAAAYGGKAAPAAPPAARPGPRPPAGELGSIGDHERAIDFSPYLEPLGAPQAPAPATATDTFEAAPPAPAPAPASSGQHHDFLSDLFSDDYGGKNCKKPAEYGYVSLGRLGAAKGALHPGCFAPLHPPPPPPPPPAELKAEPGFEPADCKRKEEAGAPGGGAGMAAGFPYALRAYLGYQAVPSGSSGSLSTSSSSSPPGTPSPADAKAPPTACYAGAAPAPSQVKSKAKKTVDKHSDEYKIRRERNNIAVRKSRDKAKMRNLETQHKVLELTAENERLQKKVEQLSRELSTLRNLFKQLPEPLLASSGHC
Method in brief: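 Following a 24 h incubation with test chemical, transfected HepG2 cells yielded RNA whose reporter transcripts were quantified by RT-PCR and fluorescent capillary electrophoresis, with DMSO serving as baseline for bidirectional fitting.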

[4] = ATG_CMV_CIS: Attagene CIS-FACTORIAL HepG2 Assay for human CMV (Internal Marker) (AID 2282928); conditions: HepG2 CMV promoter reporter, transcription factor profiling; actives raise or lower the signal;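 note: endpoint acts as a background internal control marker rather than a target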
Method in brief: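 Readout: fluorescent reporter cDNA fragments separated by capillary electrophoresis after RT-PCR and HpaI cut. Cells: HepG2 carrying transfected cis-promoter reporter constructs, dosed 24 h. Endpoint serves as background internal-marker control, fit bidirectionally versus DMSO.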

[5] = ATG_DR4_LXR_CIS: Attagene CIS-FACTORIAL HepG2 Assay for human Liver X Receptor (LXR), DR4 submotif (AID 2282929); conditions: HepG2 Attagene DR4 cis-reporter, mRNA transcription; actives raise or lower the signal
Method in brief: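 Cells were transfected with multiple reporter transcription units, exposed to chemicals for 24 hours, then lysed for RNA. Reporter mRNA induction was measured by RT-PCR with capillary electrophoresis detection and fitted in both directions relative to DMSO.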

[6] = target: Aryl hydrocarbon receptor (Homo sapiens) (UniProt P35869); assay: ATG_Ahr_CIS: Attagene CIS-FACTORIAL HepG2 Assay for human Aryl Hydrocarbon Receptor (Ahr) (AID 2282930); conditions: HepG2 AhR cis-factorial reporter transcription; actives raise or lower the signal
Aryl hydrocarbon receptor (Homo sapiens), sequence (P35869 whole entry, looked up): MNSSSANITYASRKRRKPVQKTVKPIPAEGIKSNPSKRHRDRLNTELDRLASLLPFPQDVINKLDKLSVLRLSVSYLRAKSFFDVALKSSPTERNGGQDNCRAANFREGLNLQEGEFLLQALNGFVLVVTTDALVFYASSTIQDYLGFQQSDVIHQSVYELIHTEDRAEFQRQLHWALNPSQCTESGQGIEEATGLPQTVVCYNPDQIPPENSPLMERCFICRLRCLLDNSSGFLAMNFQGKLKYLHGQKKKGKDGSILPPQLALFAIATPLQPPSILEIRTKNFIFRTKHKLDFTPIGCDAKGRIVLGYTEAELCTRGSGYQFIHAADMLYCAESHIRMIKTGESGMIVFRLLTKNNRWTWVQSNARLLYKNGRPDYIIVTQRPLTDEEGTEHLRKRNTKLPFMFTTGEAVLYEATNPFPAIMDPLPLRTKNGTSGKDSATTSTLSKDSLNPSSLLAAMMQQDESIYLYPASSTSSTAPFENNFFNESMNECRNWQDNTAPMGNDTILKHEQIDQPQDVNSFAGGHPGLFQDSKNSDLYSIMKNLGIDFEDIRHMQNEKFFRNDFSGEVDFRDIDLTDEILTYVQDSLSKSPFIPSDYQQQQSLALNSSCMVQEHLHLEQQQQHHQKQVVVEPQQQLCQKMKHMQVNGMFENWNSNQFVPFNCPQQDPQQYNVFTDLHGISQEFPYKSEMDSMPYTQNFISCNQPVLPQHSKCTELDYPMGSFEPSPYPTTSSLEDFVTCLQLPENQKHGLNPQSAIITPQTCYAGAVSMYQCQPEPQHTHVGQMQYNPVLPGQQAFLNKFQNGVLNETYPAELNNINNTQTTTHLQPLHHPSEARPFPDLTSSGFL
Method in brief: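 Values derive from bidirectional fitting against DMSO negative control. Underlying signal: cis-element reporter mRNA in transiently transfected HepG2, harvested 24 h post-dose and measured by RT-PCR plus capillary electrophoresis.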

[7] = ATG_AP_1_CIS: Attagene CIS-FACTORIAL HepG2 Assay for human Activator Protein 1 (AP-1) (AID 2282931); conditions: HepG2 Attagene cis-factorial AP-1 reporter mRNA; actives raise or lower the signal
Method in brief: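 Endogenous transcription-factor activity in human HepG2 liver cells is read through a cis-promoter reporter transcript, sampled 24 h after dosing. Detection uses RT-PCR with capillary electrophoresis; values come from bidirectional fitting relative to DMSO.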

[8] = ATG_AP_2_CIS: Attagene CIS-FACTORIAL HepG2 Assay for human Activator Protein 2 (AP-2) (AID 2282932); conditions: HepG2 AP-2 cis-reporter, Attagene transcription factor profiling; actives raise or lower the signal
Method in brief: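 Cells (HepG2) transfected with promoter-driven reporter constructs, treated 24 h. Total RNA reverse-transcribed, reporter cDNA PCR-amplified, FAM-labelled by primer extension, digested, resolved by capillary electrophoresis. Activity fitted both directions versus DMSO.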

[9] = ATG_BRE_CIS: Attagene CIS-FACTORIAL HepG2 Assay for human Bone Morphogenetic Protein (BMP) Response Element (BRE) (AID 2282933); conditions: HepG2 BMP response element reporter, Attagene transcription factor profiling; actives raise or lower the signal
Method in brief: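 After a 24 h chemical treatment, transiently transfected HepG2 cells were lysed for RNA; reporter transcripts were quantified by fluorescent RT-PCR and capillary electrophoresis, normalised to DMSO.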

[10] = target: Retinoic acid receptor alpha (Homo sapiens) (UniProt P10276); assay: ATG_DR5_RAR_CIS: Attagene CIS-FACTORIAL HepG2 Assay for human Retinoic Acid Receptor Alpha (RARE), DR5 submotif (AID 2282934); conditions: HepG2 Attagene cis-factorial RARE DR5 reporter, mRNA; actives raise or lower the signal
Retinoic acid receptor alpha (Homo sapiens), sequence (P10276 whole entry, looked up): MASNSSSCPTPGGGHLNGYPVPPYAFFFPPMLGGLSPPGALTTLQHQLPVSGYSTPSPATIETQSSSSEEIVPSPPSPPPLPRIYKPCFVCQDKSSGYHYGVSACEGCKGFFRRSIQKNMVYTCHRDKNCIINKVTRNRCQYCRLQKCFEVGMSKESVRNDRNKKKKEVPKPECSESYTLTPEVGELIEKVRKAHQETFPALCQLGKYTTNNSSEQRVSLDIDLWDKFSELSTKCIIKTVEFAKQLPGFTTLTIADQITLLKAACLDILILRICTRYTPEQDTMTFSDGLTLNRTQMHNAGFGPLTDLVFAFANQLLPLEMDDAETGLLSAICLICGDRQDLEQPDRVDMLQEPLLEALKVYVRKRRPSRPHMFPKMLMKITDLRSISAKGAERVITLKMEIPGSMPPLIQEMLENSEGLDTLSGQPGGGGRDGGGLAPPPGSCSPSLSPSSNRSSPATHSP
Method in brief: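 Endpoint fitted in both directions relative to DMSO as negative control. It reflects DR5 cis-element reporter mRNA induction in transiently transfected HepG2 cells, measured 24 h after dosing through RT-PCR and fluorescent capillary electrophoresis.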

[11] = target: Transcription factor E2F1 (Homo sapiens) (UniProt Q01094); assay: ATG_E2F_CIS: Attagene CIS-FACTORIAL HepG2 Assay for human E2F Transcription Factor 1 (AID 2282935); conditions: HepG2 Attagene cis-reporter, E2F reporter RNA transcripts; actives raise or lower the signal
Transcription factor E2F1 (Homo sapiens), sequence (Q01094 whole entry, looked up): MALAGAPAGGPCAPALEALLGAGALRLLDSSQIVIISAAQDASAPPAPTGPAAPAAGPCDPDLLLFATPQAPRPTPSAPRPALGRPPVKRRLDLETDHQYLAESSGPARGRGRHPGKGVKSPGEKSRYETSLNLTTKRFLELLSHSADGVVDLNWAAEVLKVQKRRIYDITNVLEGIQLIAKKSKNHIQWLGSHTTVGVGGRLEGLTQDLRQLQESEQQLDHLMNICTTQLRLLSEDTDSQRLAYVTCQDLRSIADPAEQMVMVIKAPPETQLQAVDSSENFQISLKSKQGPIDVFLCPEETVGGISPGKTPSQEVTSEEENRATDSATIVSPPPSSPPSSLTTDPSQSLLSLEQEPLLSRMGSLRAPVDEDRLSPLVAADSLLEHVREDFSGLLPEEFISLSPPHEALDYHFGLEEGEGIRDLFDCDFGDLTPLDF
Method in brief: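 First, HepG2 cells were transfected with reporter transcription units. Next, they were dosed for 24 h. Then RNA was isolated, converted to cDNA, PCR-amplified, FAM-labeled, HpaI-digested and analyzed by capillary electrophoresis.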

[12] = ATG_E_Box_CIS: Attagene CIS-FACTORIAL HepG2 Assay for human Enhancer Box (E-box) (AID 2282936); conditions: HepG2 E-box cis-reporter transcription, actives raise or lower the signal
Method in brief: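 Endogenous transcription factor activity was sensed in human HepG2 liver cells through transfected cis-promoter reporter units. After 24 h of dosing, total RNA was reverse-transcribed and reporter cDNA resolved by capillary electrophoresis.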

[13] = ATG_M_61_CIS: Attagene CIS-FACTORIAL HepG2 Assay for M61 Transcription Factor (Internal Marker) (AID 2282937); conditions: HepG2 Attagene CIS-FACTORIAL M61 internal marker reporter; actives raise or lower the signal
Method in brief: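 Cells were transfected with reporter units under cis-regulatory promoters, treated with chemicals for 24 h, then lysed for RNA. Reporter transcripts were quantified by RT-PCR and capillary electrophoresis, and activity was fitted bidirectionally against DMSO.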

[14] = ATG_EGR_CIS: Attagene CIS-FACTORIAL HepG2 Assay for human Early Growth Response 1 (EGR1) (AID 2282938); conditions: HepG2 Attagene CIS-FACTORIAL EGR reporter mRNA; actives raise or lower the signal
Method in brief: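 Endogenous TF activity in HepG2 liver cells was gauged through cis-promoter reporter constructs transiently transfected. After 24 h dosing, reporter mRNA was quantified by RT-PCR and capillary electrophoresis, and curves fitted in both directions versus DMSO.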

[15] = ATG_M_19_CIS: Attagene CIS-FACTORIAL HepG2 Assay for M19 Transcription Factor (Internal Marker) (AID 2282939); conditions: HepG2 Attagene CIS-FACTORIAL M19 internal marker reporter; actives raise or lower the signal
Method in brief: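 In this multiplexed cell assay, transiently transfected HepG2 reporter units report endogenous transcription-factor activity; after 24 hours of treatment, labelled reporter cDNA fragments are quantified by capillary electrophoresis and fitted bidirectionally against DMSO.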

[16] = ATG_ERE_CIS: Attagene CIS-FACTORIAL HepG2 Assay for Estrogen Response Element (ERE) (AID 2282940); conditions: HepG2 ERE cis-reporter, Attagene RNA transcript; actives raise or lower the signal
Method in brief: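 Measuring endogenous transcription factor output, the assay doses transfected HepG2 cells for 24 hours and quantifies reporter transcripts by fluorescent RT-PCR and capillary electrophoresis, with DMSO as baseline.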

[17] = target: Hepatocyte nuclear factor 3-beta (Homo sapiens) (UniProt Q9Y261); assay: ATG_FoxA2_CIS: Attagene CIS-FACTORIAL HepG2 Assay for human Forkhead box A2 (FOXA2) (AID 2282942); conditions: HepG2 cis-reporter transcription factor activity, 24 h; actives raise or lower the signal
Hepatocyte nuclear factor 3-beta (Homo sapiens), sequence (Q9Y261 whole entry, looked up): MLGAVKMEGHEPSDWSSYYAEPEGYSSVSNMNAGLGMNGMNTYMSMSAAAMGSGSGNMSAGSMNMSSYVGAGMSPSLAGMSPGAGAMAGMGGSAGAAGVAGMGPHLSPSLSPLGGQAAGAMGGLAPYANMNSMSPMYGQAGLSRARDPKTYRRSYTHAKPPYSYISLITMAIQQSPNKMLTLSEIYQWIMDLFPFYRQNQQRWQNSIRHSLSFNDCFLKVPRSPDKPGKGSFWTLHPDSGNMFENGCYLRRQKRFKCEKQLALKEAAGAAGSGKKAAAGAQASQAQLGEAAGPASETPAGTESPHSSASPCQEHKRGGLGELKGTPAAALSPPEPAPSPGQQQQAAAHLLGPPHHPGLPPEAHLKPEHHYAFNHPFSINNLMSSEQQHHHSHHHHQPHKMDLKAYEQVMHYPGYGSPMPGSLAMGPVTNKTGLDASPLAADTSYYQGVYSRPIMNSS
Method in brief: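 Endogenous transcription factor activity was read in HepG2 cells carrying transiently transfected cis-promoter reporter units. After 24 h dosing, reporter mRNA was quantified by RT-PCR and capillary electrophoresis, and values fitted bidirectionally versus DMSO.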

[18] = ATG_FoxO_CIS: Attagene CIS-FACTORIAL HepG2 Assay for human Forkhead box O (FoxO) (AID 2282943); conditions: HepG2 Attagene cis-reporter, FoxO element, mRNA; actives raise or lower the signal
Method in brief: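 Values reflect reporter mRNA induction or loss in HepG2 cells 24 h post-dosing, fitted bidirectionally with DMSO as negative control and baseline. Detection used RT-PCR and fluorescence capillary electrophoresis.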

[19] = ATG_GATA_CIS: Attagene CIS-FACTORIAL HepG2 Assay for human GATA Binding Protein (AID 2282944); conditions: HepG2 GATA cis-element reporter, Attagene multiplex mRNA; actives raise or lower the signal
Method in brief: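 Measures endogenous transcription factor-driven reporter mRNA in HepG2 cells transiently carrying cis-regulated constructs. 24 h dosing; RNA via oligo(dT) reverse transcription, PCR, HpaI digestion, capillary electrophoresis; fitted relative to DMSO.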

[20] = ATG_Ets_CIS: Attagene CIS-FACTORIAL HepG2 Assay for human Erythroblast Transformation Specific (ETS) (AID 2282941); conditions: HepG2 ETS cis-reporter transcription, actives raise or lower the signal
Method in brief: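 RT-PCR/capillary electrophoresis fluorescence read-out of reporter mRNA; HepG2 transient multi-reporter transfection; 24 h compound exposure; gain or loss of signal fitted bidirectionally relative to DMSO.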

Measured: AC50

CC(Cc1ccc(O)c(O)c1)C(C)Cc1ccc(O)c(O)c1 (centres undefined)
active: [2] 22.9 µM | [11] 33.4 µM | [14] 20.5 µM | [16] 8.81 µM
not listed: [20]
inactive: all other assays above

O=C(O)C(F)(F)C(F)(F)C(F)F
not listed: [20]
inactive: all other assays above

CCCCCC=O
not listed: [10] | [20]
inactive: all other assays above

FC(F)(F)C(F)(F)C(F)(F)C(F)(F)C(F)(F)CCI
active: [4] 97.7 µM | [6] 32.1 µM | [7] 59.9 µM | [16] 51.2 µM
not listed: [20]
inactive: all other assays above

CCN(Cc1cccc(S(=O)(=O)O)c1)c1ccc(C(=C2C=CC(=[N+](CC)Cc3cccc(S(=O)(=O)O)c3)C=C2)c2ccc(O)cc2S(=O)(=O)[O-])cc1
active: [6] 33 µM | [16] 16.8 µM
not listed: [20]
inactive: all other assays above

CCCCCCC(C)OC(=O)CCCCC(=O)OC(C)CCCCCC (centres undefined)
not listed: [20]
inactive: all other assays above

Cc1ccc(S(=O)(=O)NCl)cc1
active: [6] 66.9 µM and 61.9 µM
not listed: [10]
inactive: all other assays above

CC(C)(C)C(=O)CC(=O)C(F)(F)C(F)(F)C(F)(F)F
not listed: [20]
inactive: all other assays above

CC(C)c1ccccc1N
active: [18] 152 µM
not listed: [20]
inactive: all other assays above

CCCCCCCCC(F)(F)C(F)(F)C(F)(F)C(F)(F)C(F)(F)C(F)(F)F
not listed: [20]
inactive: all other assays above

COC(OC(C)=O)c1ccccc1 (centres undefined)
not listed: [20]
inactive: all other assays above

FC(F)(F)C(F)(F)C(F)(F)C(F)(F)C(F)(F)C(F)(F)CCS
active: [16] 26.4 µM
not listed: [20]
inactive: all other assays above

C1COCCN1
not listed: [20]
inactive: all other assays above

C=C(C)C(=O)OCCC(F)(F)C(F)(F)C(F)(F)C(F)(F)C(F)(C(F)(F)F)C(F)(F)F
active: [16] 13.8 µM
not listed: [20]
inactive: all other assays above

Nc1ccc(S(=O)(=O)Nc2nccs2)cc1
not listed: [20]
inactive: all other assays above
